Screens: PubChem, Broad Institute
Most compounds without a hit are left out; they make up all but 1.4% or so of the library.
ERAP1 HTS inh: human ERAP1 aminopeptidase inhibitors, primary screen, biochemical, single point, plate reader. recombinant ERAP1, Leu-AMC fluorescence, 60 min. inhibition, % at 10.7 µM. 0.15% of 340,000 active. AID 652197, 2013;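 active = mean replicate inhibition of at least 30%, or all replicates individually reaching that 30% level; inactive = mean below 30% and not every replicate reaching it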;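 also: 0% = neutral control wells and 100% = L-leucinethiol positive control wells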
PGC1a acetyl inh: inhibitors of PGC1a acetylation signal, primary screen, cell-based, U2OS, AlphaScreen, inhibitor mode. AlphaScreen anti-acetyl-lysine; with virally co-expressed GCN5 acetyltransferase. 0.17% of 350,000 active. inhibition, % at 15.6 µM. AID 651687, 2012;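 active = every replicate shows inhibition of at least 40%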;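 also: 0% = neutral control wells and 100% = positive control wells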
GSIS activator: GLuc luminescence reporter in INS-1E cells, primary screen for activators of glucose-dependent secretion of insulin; INS-1E GLuc reporter insulin secretion, 2-3 h; activation, % at 16.6 µM; 0.61% of 370,000 active;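 active = lowest replicate activation of at least 40%, so every replicate reaches that level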;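 also: 0% = median of neutral control wells and 100% = median of IBMX positive control wells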
RAD52 anneal inh: RAD52 DNA annealing inhibitors, primary screen, biochemical, FRET, single point, set 2 | DNA repair protein RAD52 homolog (Homo sapiens), P43351 | recombinant RAD52 DNA annealing, FRET fluorescence | inhibition, % at 18.7 µM | 0.46% of 360,000 active | AID 651710, 2012;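 active = every replicate showing at least 50% inhibition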
MLL AF4-AF9 inh: inhibitors of AF4 peptide binding to AF9, primary screen, biochemical, AlphaScreen, biotin-AF4 peptide, FLAG-AF9, single point; inhibition, % at 10 µM; 0.47% of 350,000 active;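 active = every replicate reaching a set inhibition limit, whatever the replicate mean, cut at about 25% in these data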;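 also: 0% = plate neutral control median and 100% = total signal loss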
Target sequence (P42568 whole entry, looked up): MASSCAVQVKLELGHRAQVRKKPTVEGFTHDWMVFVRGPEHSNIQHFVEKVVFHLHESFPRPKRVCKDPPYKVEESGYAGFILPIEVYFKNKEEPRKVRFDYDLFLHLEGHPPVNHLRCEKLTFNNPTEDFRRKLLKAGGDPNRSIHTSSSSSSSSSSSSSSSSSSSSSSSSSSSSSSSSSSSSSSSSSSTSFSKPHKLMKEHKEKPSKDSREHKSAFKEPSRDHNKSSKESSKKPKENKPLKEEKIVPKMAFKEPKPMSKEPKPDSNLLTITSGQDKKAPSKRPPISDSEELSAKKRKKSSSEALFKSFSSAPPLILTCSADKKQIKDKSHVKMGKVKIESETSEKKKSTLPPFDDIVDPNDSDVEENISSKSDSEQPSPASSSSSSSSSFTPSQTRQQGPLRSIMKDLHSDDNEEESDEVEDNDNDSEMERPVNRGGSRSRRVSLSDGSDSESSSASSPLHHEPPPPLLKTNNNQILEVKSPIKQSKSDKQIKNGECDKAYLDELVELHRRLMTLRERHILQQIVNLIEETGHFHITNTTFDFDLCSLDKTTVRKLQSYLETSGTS
RAD54 branch: inhibitors of human RAD54 branch migration, primary screen, biochemical, fluorescence, single point | DNA repair and recombination protein RAD54-like (Homo sapiens), Q92698 | RAD54 Holliday junction branch migration, FAM/BHQ fluorescence | inhibition, % at 10.4 µM | 0.14% of 360,000 active;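 active = mean normalized replicate activity at least 40 and at least half of replicates scoring 40 or more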;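 also: 0% = median of neutral control wells and 100% = median of positive control wells; inhibitors cause a drop in the FAM fluorescence signal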
Active calls of the source: *; i = inactive; / = no result shown; ! = not confirmed by another sample.

SMILES | ERAP1 HTS inh | PGC1a acetyl inh | GSIS activator | RAD52 anneal inh | MLL AF4-AF9 inh | RAD54 branch
CCCCn1c(SCC(=O)Nc2ccc3c(c2)OCCO3)nnc1C(CC)N(C)C (stereo not drawn) | 1.3 | / | -0.8 | -0.6 | 0.8 | 6.1
C[C@@H]1CN([C@H](C)CO)C(=O)c2cc(NC(=O)c3ccncc3)ccc2O[C@@H](C)CCCCO[C@H]1CN(C)Cc1ccc(C(=O)O)cc1 | 4.0 | -9.9 | 19.2 | 99.0* | -2.5 | -5.6
O=[N+]([O-])c1ccccc1/C=C/C=N/Nc1nc(N2CCCCC2)nc(N2CCCCC2)n1 | 12.8 | -6.7 | 1.6 | -15.6 | 11.6 | /
O=C(O)c1ccccc1NS(=O)(=O)c1ccc(NNC(=S)Nc2ccc(OC(F)F)cc2)c([N+](=O)[O-])c1 | 6.2 | 2.3 | -28.8 | -11.8 | 27.4* | /
Cc1ccc(S(=O)(=O)Nc2ccc3c(c2)C(=O)N([C@@H](C)CO)C[C@H](C)[C@@H](CN(C)C(=O)Nc2ccc(F)cc2)OCCCC[C@@H](C)O3)cc1 | -2.6 | -3.6 | -29.3 | -24.7 | 2.1 | 6.6
Cc1ccc(CS(=O)Cc2ccc(C(=O)NCCc3ccccc3)o2)cc1 (stereo not drawn) | -1.8 | 3.7 | 4.7 | 0.1 | 0.1 | -7.0
O=c1c2ccccc2sc2ccccc12 | -3.0 | 11.4 | -1.4 | -1.5 | 0.7 | -4.5
COc1cccc(C(=O)CSc2nnc(CNS(=O)(=O)c3ccc(C)cc3)n2C)c1 | / | 88.6* | -13.8 | / | / | /
Brc1ccc2c(c1)-c1ccccc1C1=NCCN12 | -3.7 | -5.1 | / | 35.1 | -4.0 | 80.6*
Cc1cc(NC(=O)CN2C(=O)c3ccccc3S2(=O)=O)no1 | 32.1* | / | 10.6 | -15.3 | -3.9 | -9.5
CCc1cccc(CC)c1NC(=O)CSc1nnc(C2CC2)n1C | -4.5 | / | 44.6* | -5.1 | -2.5 | -2.7
COc1ccc(S(=O)(=O)N2C[C@@H](O)COC[C@@H]3O[C@@H](CC(=O)NCCCN4CCOCC4)CC[C@H]32)cc1 | -3.4 | -0.8 | 9.0 | -1.9 | -2.7 | 4.1
COc1ccc2c3c(n(C)c2c1)[C@H](CO)N(C(=O)Nc1ccc(F)cc1)CC31CCN(C(=O)CC2CC2)CC1 | 0.5 | 26.5 | -16.4 | 6.1 | -1.4 | /
C[C@H]1C/C=C\C[C@H](c2ccc3c(c2)OCO3)NC(=O)[C@H](c2ccccc2)CC(=O)N1 | / | / | -7.7 | / | / | /
O=c1c(C(c2ccccc2)c2c(O)sc3ccccc3c2=O)c(O)sc2ccccc12 | / | / | 55.7* | / | -3.2 | 8.8
O=[N+]([O-])c1ccc(/C=N/n2c(-c3ccccc3)n[nH]c2=S)cc1 | 1.5 | 12.9 | 43.0* | -2.6 | 3.0 | 11.2
CC(=O)N(C)C[C@@H]1Oc2cc(C3=CCCCC3)ccc2S(=O)(=O)N([C@H](C)CO)C[C@@H]1C | / | -3.3 | -0.1 | / | / | /
COc1cccc(NC(=O)CN(C)C(=O)Cn2[nH]c(=O)c3ccccc3c2=O)c1 | 1.1 | / | 41.5* | -7.6 | -0.2 | 5.9
Cc1ccc(-c2csc(NC(=O)CCCc3cccs3)n2)cc1 | / | / | 98.2* | / | / | /
CCC(C)Sc1cccc(-c2nc3cnccn3c2NC2CCCCC2)c1 (stereo not drawn) | -7.4 | -21.8 | 169.7* | -5.2 | -5.0 | -20.9
CCOC(=O)c1cc(NC(=O)c2cnccn2)cc(C(=O)OCC)c1 | / | 3.2 | 85.8* | / | / | 7.3
COc1cc2c(cc1OC)C(C)N(Cc1ccc3c(c1)OCO3)CC2 (stereo not drawn) | 15.8 | 4.8 | 3.8 | -0.6 | 0.7 | -5.3
CCOC(=O)C(C)Oc1cccc2c(=O)n(CC(=O)NCc3ccc(F)cc3)ccc12 (stereo not drawn) | / | 10.9 | 42.0* | -4.6 | 19.2 | -7.2
C[C@H](CO)N1C[C@H](C)[C@@H](CN(C)Cc2ccccc2)Oc2cc(C3=CCCCC3)ccc2S1(=O)=O | / | 24.9 | 26.0 | / | / | /
COc1cccc(Sc2ccccc2CN(C)C)c1 | / | -3.6 | 10.1 | / | / | -0.4
SMILES | ERAP1 HTS inh | PGC1a acetyl inh | GSIS activator | RAD52 anneal inh | MLL AF4-AF9 inh | RAD54 branch
CC(=O)Nc1cc(-c2ccc(N3CCN(C)CC3)cc2)cn2c(-c3ccc(F)c(Cl)c3)cnc12 | -3.7 | 1.1 | 20.6 | 32.6 | 26.6* | 3.3
CCOC(=O)C1Nc2ccccc2C2C(O)C(O)CC12 (stereo not drawn) | 2.2 | -2.2 | -8.9 | -378.3 | 26.3* | i
CCCN1[C@@H]2c3ccc(-c4ccccc4)c(=O)n3C[C@@H]2[C@@H](CO)[C@@H]1C(=O)OC | 0.1 | / | -0.5 | -10.5 | -0.8 | -13.1
Cc1[nH]nc2ncc(C(=O)c3ccccc3O)cc12 | / | 44.5* | / | / | / | -6.1
O=C(CCl)N=c1sccn1Cc1ccc(Cl)cc1Cl | -1.4 | 65.8* | 31.0 | -4.7 | 0.3 | /
CN(C)CC(=O)Nc1ccc2c(c1)[C@@H]1C[C@@H](CC(=O)NC3CCCCC3)O[C@@H](CO)[C@@H]1O2 | -1.1 | -4.9 | 9.4 | 8.2 | -1.0 | -5.4
N#Cc1ccc(-c2ccc([C@@H]3[C@@H]4CN(C(=O)Nc5ccc6c(c5)OCO6)C[C@H]3N4)cc2)cc1 | / | 9.7 | -5.3 | / | / | /
C[C@@H]1CN([C@@H](C)CO)C(=O)Cc2cc(NS(C)(=O)=O)ccc2O[C@H]1CN(C)Cc1ccc(Oc2ccccc2)cc1 | -1.4 | -2.9 | -37.2 | 1.4 | 9.9 | -7.9
O=c1[nH]c2ccccc2nc1-c1nnnn1C1CCCC1 | 2.8 | / | 49.3* | -22.3 | -0.5 | /
CCOC(=O)C1=C(COC(=O)/C=C/c2ccc(OC)c(OC)c2)NC(=O)NC1C (stereo not drawn) | 8.4 | / | 31.5 | -14.0 | 8.1 | 0.1
O=C(CCl)N=c1sccn1Cc1ccccc1Cl | 0.3 | 52.3* | 60.7* | -4.5 | 0.9 | -12.4
Cc1ccc(S(=O)(=O)NC[C@H]2CC[C@H]3[C@H](CN3Cc3ccccc3C(=O)O)O2)cc1 | -0.9 | -4.1 | / | 0.6 | -3.1 | /
O=C(Nc1ccccc1)N1C[C@H]2[C@@H](c3ccccc31)[C@H](CO)N2Cc1ccccc1Cl | 5.0 | -6.8 | -13.4 | -7.2 | -1.4 | -14.9
Cc1ccc2oc(C(=O)N(Cc3ccc(N(C)C)cc3)CC3CCCO3)c(C)c2c1 (stereo not drawn) | -2.2 | 0.5 | -11.7 | -25.5 | 28.3* | -2.1
C[C@H](CO)N1C[C@H](C)[C@H](CN(C)Cc2ccc(C(=O)Nc3ccccc3N)cc2)Oc2ccc(NC(=O)NC3CCCCC3)cc2CC1=O | 1.0 | -8.4 | -8.9 | -10.6 | -4.6 | /
COc1ccc(C(=O)NNC(=O)CSc2nnc(COc3ccccc3OC)n2C)cc1 | / | / | 40.9* | / | / | 3.1
C[C@H](CO)N1C[C@H](C)[C@H](CN(C)C(=O)c2ccncc2)Oc2ncc(C#CC3CC3)cc2C1=O | / | 3.5 | 13.5 | / | / | /
CC1(C)CC(=O)C=C(NCc2ccco2)C1 | / | 40.3* | / | / | / | /
Cn1nc(-c2ccccc2)cc1NS(=O)(=O)c1ccccc1 | 1.3 | / | 8.3 | -2.4 | -1.0 | /
O=C(C1CCOCC1)N1C[C@@H]2N[C@H](C1)C2c1ccc(/C=C/c2ccccc2)cc1 (stereo partly drawn) | / | 1.4 | 2.4 | / | / | /
C[C@H](CO)N1C[C@H](C)[C@@H](CN(C)Cc2ccc(Oc3ccccc3)cc2)Oc2c(NC(=O)c3ccncc3)cccc2C1=O | 1.7 | -1.6 | -42.0 | -9.7 | 25.2*! | 1.2
CN(C)c1ccc(NC(=O)C2C3C=CC(C3)C2C(=O)O)cc1 (stereo not drawn) | -8.1 | -14.0 | -16.2 | 58.5* | 29.3* | 16.4
